Results: PubChem BioAssay (NCI)
The panel holds about 83,000 compounds, 20% with a hit somewhere; the sample as a whole holds those more often.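 Single-dose data. Exposure time 48 hours. Values below 10 considered active.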 Values without a mark were called inactive. Activity calls are given as the source filed them.

Experiments:
Experiment in all cases: NCI-60 one-dose screen, 48 h (100 = growth as untreated, 0 = no growth, -100 = all killed)
Conditions in all cases: 10 µM unless noted
[1] = tested on: RPMI-8226 leukemia
[2] = tested on: OVCAR-8 ovarian
[3] = tested on: OVCAR-5 ovarian
[4] = tested on: OVCAR-4 ovarian
[5] = tested on: SK-OV-3 ovarian
[6] = tested on: IGROV1 ovarian
[7] = tested on: OVCAR-3 ovarian
[8] = tested on: HS 578T breast
[9] = tested on: NCI/ADR-RES ovarian
[10] = tested on: SR leukemia

Row | SMILES | growth [1] | growth [2] | growth [3] | growth [4] | growth [5] | growth [6] | growth [7] | growth [8] | growth [9] | growth [10]
1 | COc1cc(OC)cc(C(=O)Nc2cccc(-c3cn(-c4ccc(S(N)(=O)=O)cc4)nn3)c2)c1 | 114% | 39.4% | 113% | 72% | 47.5% | 99.5% | 90.9% | 70.3% | 94.4% | –
2 | CCCCSc1nc(Nc2ccc(S(N)(=O)=O)cc2)c(C#N)c(-c2cc(OC)c(OC)c(OC)c2)n1 | 10.7% | 31.5% | 53.7% | 40.2% | 105% | 46.8% | 49.8% | 67.8% | 32.5% | –
3 | COc1cccc(COc2ccc(NC(=O)Nc3ccc(Cl)c(C(F)(F)F)c3)cc2)c1 | 13.5% | 31.9% | 69.8% | 45.2% | 35.6% | 25.8% | 27.6% | 26.7% | 47.1% | –
4 | O=C(/C=C/c1ccc(O)c(O)c1)NC1CCOC1O (stereo not drawn) | 97.4% | 95.7% | 114% | 108% | 94.8% | 111% | 103% | 89.1% | 105% | –
5 | Cc1cc2nc3c4ccccc4n(CCNCCN(C)C)c3nc2cc1C | -25.9% (active) | – | – | 33% | 68.8% | 20% | 40.5% | 44.9% | 24.6% | -1.38% (active)
6 | CCCCSc1nc(NCCc2c[nH]c3ccccc23)c(C#N)c(-c2ccc(F)cc2)n1 | 49.7% | 75.1% | 97.3% | 76.1% | 83% | 92.3% | 74.3% | 58.3% | 58.2% | –
7 | Cc1cnc(C(=O)NNc2nc3cc(F)ccc3n3c(C(=O)N4CC5CC(C4)N5)ccc23)cn1 | 48.1% | 20.2% | 48.7% | 38.4% | 25.8% | 39.9% | 50.1% | 62.9% | 67% | –
8 | CC(=O)c1cc(C(=O)c2ccccc2)n2c1ccc1ccccc12 | 95.6% | – | – | 102% | 85.8% | 88.6% | 112% | 94.1% | 101% | 81.4%
9 | CN(C)c1nc(NCCNS(=O)(=O)c2ccc(C3=Nc4c(N)nc(N)nc4NC(c4ccc(Cl)cc4)C3)cc2)nc(Nc2ccc(F)cc2)n1 (stereo not drawn) | -2.32% (active) | – | 72.6% | 45.6% | – | 51.5% | 51.9% | 56.3% | 94.4% | 0.305% (active)
10 | C/C(=N\Nc1ccc(S(N)(=O)=O)cc1)c1ccc(N=Nc2c(Nc3ccccc3)[nH][nH]c2=O)cc1 | 3.47% (active) | -20.2% (active) | 58.3% | 42.6% | -15.5% (active) | 43.3% | -2.25% (active) | 21.5% | 89.6% | –
11 | N#Cc1c(NCc2ccccc2)n[nH]c1Nc1ccccc1 | 37.3% | 61.1% | 84.4% | 52.9% | 68% | 89.6% | 66.8% | 84.6% | 59.9% | –
12 | COCOc1cc2c(=O)c(C)c(C(=O)N[C@@H](Cc3ccccc3)C(O)C(=O)NCc3ccccc3)oc2cc1OC (stereo partly drawn) | 67.3% | 2.29% (active) | 92.5% | 28.2% | 22.8% | 57.6% | 65.4% | 9.01% (active) | 88% | –
13 | CN(C)CCn1c2ccccc2c2nc3cc(C(F)(F)F)ccc3nc21 | – | 35.7% | 38.8% | 54.3% | 41.5% | 22.4% | 69.2% | – | 30.2% | 11.1%
14 | N/C(=N\N=C\c1ccc([N+](=O)[O-])cc1)c1c(N)nc(=S)[nH]c1-c1ccc(Cl)cc1Cl | 97.3% | 98.4% | 111% | 111% | 89.1% | 94.9% | 110% | 87.1% | 105% | –
15 | Cc1cc(C)n(-c2ccc3nnc(-c4ccccc4)n3n2)n1 | 119% | 96.9% | 128% | 92.9% | 128% | 111% | 91.6% | 117% | 76.1% | –
16 | CCCSc1nc(NCCc2c[nH]c3ccccc23)c(C#N)c(-c2ccccc2)n1 | 44.5% | 82.1% | 91.8% | 82.1% | 91% | 100% | 100% | 66.8% | 69% | –
17 | CN1CCN(Cc2ccc(C(=O)Nc3cccc(C#Cc4cccc5[nH]nc(N)c45)c3)cc2C(F)(F)F)CC1 | -45.1% (active) | -98.1% (active) | -94.8% (active) | -60.9% (active) | -89.1% (active) | -70.8% (active) | -46.6% (active) | -17.5% (active) | -61% (active) | –
18 | Cc1cc2nc3c([nH]c2cc1C)c1ccc(=O)cc1n3CCN(C)C | – | 34% | 39.8% | 46.9% | 63.7% | 28.2% | 67.3% | 81.3% | 33.6% | 3.01% (active)
19 | COc1ccc(C(=O)/C=C/c2c(F)cccc2Cl)cc1S(N)(=O)=O | -10.1% (active) | 3.5% (active) | 25% | 42.9% | 27% | 21.6% | -63.4% (active) | 27% | 12.2% | –
20 | Cc1cc(N=C2NC(=O)CS2)n[nH]1 | 144% | 106% | 99.6% | 123% | 121% | 99.8% | 105% | 102% | 111% | –
21 | O=C(Nc1ccc(C(F)(F)F)cc1)Nc1ccc2oc(=O)ccc2c1 | -20.4% (active) | 15.7% | 39.5% | 41.7% | 16% | 33% | 26.7% | 49.7% | 12.4% | –
22 | CN(C)CCCNC(=O)c1cc(NC(=O)c2cc(NC(=O)c3ccc(C#Cc4ccccc4)cc3)cn2C)cn1C | -49% (active) | – | – | 43.6% | 46.5% | 34.3% | -2.81% (active) | 31.7% | 56.6% | -46.3% (active)
23 | Cc1ccc(-c2nnc3ccc(N/N=C/c4ccccc4)nn23)cc1 | 80.6% | 87.1% | 107% | 69.1% | 100% | 98.9% | 30.3% | 46.6% | 84.1% | –
24 | CN(C)c1ccnc(CNCCSC2(c3ccccc3)c3ccccc3C=Cc3ccccc32)c1 | -48% (active) | -45.1% (active) | 1.39% (active) | 16.8% | 6.47% (active) | 11.1% | -58.6% (active) | -34% (active) | -61.6% (active) | –
25 | COc1ccc(NC(=O)Cn2c3c(sc2=O)[C@H]2[C@@H](O)[C@@H](O)[C@H](O)[C@@H]2CS3)cc1 | – | – | 105% | 106% | – | 104% | 109% | 107% | 107% | 99.1%
26 | COc1ccc(-c2nc3cc(C)ccc3n2CC(=O)N=Nc2c(O)[nH]c3ccc(Cl)cc23)cc1 | 41.8% | – | 3.51% (active) | -25.4% (active) | – | 18.3% | -13.8% (active) | -2.87% (active) | -30.8% (active) | -7.22% (active)
27 | N/N=C(\N)c1c(N)nc(=S)[nH]c1-c1ccc(Cl)cc1Cl | 109% | 110% | 108% | 105% | 86.7% | 106% | 109% | 100% | 114% | –
28 | CCN1CCN(Cc2ccc(C(=O)Nc3cccc(C#Cc4cccc5[nH]nc(N)c45)c3)cc2C(F)(F)F)CC1 | -30.9% (active) | -96.8% (active) | -88.8% (active) | -24.8% (active) | -69.2% (active) | -44.7% (active) | -22.1% (active) | -15.8% (active) | -27% (active) | –
29 | NS(=O)(=O)c1ccc(-n2cc(-c3cccc(NC(=O)c4cc(N5CCOCC5)cc(C(F)(F)F)c4)c3)nn2)cc1 | 98.8% | 5.31% (active) | 108% | 48.3% | 31.2% | 72.9% | 69% | 47.9% | 98.5% | –
